Bioassay records deposited in PubChem by National Center for Advancing Translational Sciences (NCATS).
VACV Venus inh – vaccinia inhibition (Venus reporter) | 330,000 tested, 0.46% active | Vaccinia virus Venus reporter expression, fluorescence | Potency, µM (titrated, usually from 36.5 µM), for the others: top-dose activity change, negative = inhibition, usual class: inhibitors; calls by dose curve; tested in A549 cells; note: potency is the fitted concentration of half-maximal effect; nearly all actives have a fitted effect of over 30% in size
HCMV inh – human cytomegalovirus inhibition | AID 1259415 | 410,000 tested, 4.5% active | HFF cells, HCMV-luciferase reporter, 72 h; active compounds read low | activity change, negative = inhibition, % at 57.5 µM; in the data active = activity change below about -60%; inconclusive = no clear call, values can overlap the other calls; inactive = above about -39%
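Screen run at 2 compound doses on HFFs infected with reporter HCMV, MOI 1 PFU/cell. Luciferase activity from cell lysates at 72 h post infection gave inhibition relative to buffer-only and Salinomycin wells.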
Marburg entry inh – inhibitors of Marburg virus binding or cell entry; 300,000 tested, 1.8% active; Potency, µM (titrated, usually from 37.8 µM), for inactives: at the top dose activity change, negative = inhibition, usual class: inhibitors; AID 540276; Marburg virus pseudotyped entry inhibition, cell reporter; calls by dose curve; tested in HEK293 cells; note: potency is the fitted concentration of half-maximal effect
VACV mCherry inh – vaccinia inhibition (mCherry reporter); Vaccinia virus mCherry reporter infection, fluorescence; Potency, µM (top dose mostly 36.5 µM), inactives show at the top dose activity change, negative = inhibition, hits mostly inhibitors; 310,000 tested, 0.63% active; AID 720579; calls by dose curve; tested in A549 cells; note: potency is the fitted concentration of half-maximal effect; nearly all actives have a fitted effect of over 35% in size
Lassa entry inh – Lassa virus entry inhibition. Lassa virus pseudotype entry inhibition, cell reporter. Potency, µM (highest dose often 37.9 µM), without a hit: at the top dose activity change, negative = inhibition, hits mostly inhibitors. 300,000 tested, 1.2% active; calls by dose curve; tested in HEK293 cells; note: potency is the fitted concentration of half-maximal effect; nearly all actives have a fitted effect of over 50% in size
FMDV antiviral – blocks foot and mouth disease virus | FMDV antiviral cell-based qHTS | Potency, µM (titrated, usually from 57.9 µM), without a hit: at the top dose activity change, negative = inhibition, most hits filed as inhibitors | 410,000 tested, 1.2% active | AID 1159524; calls by dose curve; tested in HEK293T cells; note: read-out not given here; potency is the fitted concentration of half-maximal effect; nearly all actives have a fitted effect of over 45% in size
An asterisk follows results filed as active; i = inactive; ? = inconclusive; / = not tested or not shown; [ ] = remark or other dose. Sampled rows, rich in hits. Any-hit rate of the full collection: about 6.5%. % is set by controls: 0 for no effect and ±100 for the full control effect.

SMILES	VACV Venus inh	HCMV inh	Marburg entry inh	VACV mCherry inh	Lassa entry inh	FMDV antiviral
COc1ccc(NC(=O)Nc2nc(C(N)Cc3ccc(C(F)(F)F)cc3)cs2)cc1 (stereo not given)	-26%	-103*	/	-16%	/	?
CC(=O)Nc1ccc(S(=O)(=O)N2CCN(C(=O)N3CCCCCC3)CC2)cc1	2%	-69*	?	/	?	-15%
COc1ccc2c(c1)-c1c(ssc1=S)C(C)(C)N2C(=O)CSC1=NCCS1	/	-80*	?	/	-3%	?
Cc1c(O)nc(SCC(=O)Nc2cccc(C(F)(F)F)c2)n(-c2ccccc2)c1=O	-11%	-104*	-14%	i	11%	-21%
Cc1cccc(NC(=O)c2cc(Cl)ccc2[N+](=O)[O-])c1	?	-83*	?	6.3µM*	-9%	-10%
CCOC(=O)CSC1=NC(=O)/C(=C/c2ccc(OC)cc2)S1	?	/	?	?	?	25µM*
O=C(NC(=S)NCCc1ccccc1)C1CCCCC1	-8%	96	?	i	?	20%
Cc1c(C(=O)NCc2ccc(Cl)cc2)sc2nc3n(c(=O)c12)CCCCC3	-10%	-20	/	-11%	12%[46.1 µM]	-5%
COc1ccc(C(=O)COC(=O)c2cc(-c3cccs3)nc3ccccc23)cc1	-2%	11	1%[46.1 µM]	-10%	11µM*	62%
COc1ccc2c3c(n(C)c2c1)[C@@H](CO)N(C(=O)c1cnccn1)CC31CN(C(C)=O)C1	/	2	/	/	/	/
COc1ccccc1N(C)C	-13%	/	/	i	/	/
CCCNC(=O)N1C2=NC(C(=O)OC)=C(C(=O)OC)[C@@H]3N(C)c4ccccc4[C@]23C[C@H]1C(=O)OC	/	/	7%[14.2 µM]	/	/	/
O=C(Cn1c(SCC(=O)Nc2ccc(F)cc2)nc2ccccc21)NCc1ccc(F)cc1	-7%	-34	/	-18%	?	-18%
COC(=O)Cc1nnn2c1[C@H](C)[C@H](c1cccc(OC)c1OC)OCC2	/	27	/	/	/	/
CCN(CC)S(=O)(=O)c1ccc(OC)c(NC(=O)CSc2cc(C)ccc2C)c1	-21%	-6	?	-10%	0.21µM*	4%
CCOc1c(Cl)cc(CNc2ccc(N3CCCC3)cc2)cc1OC	-26%	-65*	?	-15%	?	-16%
O=[N+]([O-])c1ccc(-c2nc(Nc3ccc(O)cc3)c3ccccc3n2)cc1	/	15	/	/	/	0%
Cc1ccc(/C(N)=N/OC(=O)N2CCOCC2)cc1	-25%	-85*	15µM*	-20%	?	/
CCc1nc2c(OCc3ccccc3)cccn2c1N(C)C(=O)COc1ccccc1	0%	-15	/	i	/	-23%
O=C1NC2C(=CC(O)C(O)C2O)c2cc3c(cc21)OCO3 (stereo not given)	1µM*	-77*	?	?	1µM*	?
Cc1ccc(CN2CCC(C3(c4ccccn4)NC(=O)N(CC4CCCO4)C3=O)CC2)cc1C (stereo not given)	-17%	/	/	-4%	/	-5%
CCN(CC)c1ccc(Nc2nc(N3CCOCC3)c3ccccc3n2)cc1	/	-96*	?	/	18µM*	?
CCOC1OC(=O)C(Cl)=C1Nc1ccccc1C (stereo not given)	-1%	-32	?	-21%	14%	-9%
Cc1cccc(N2CN=c3s/c(=C/c4ccncc4)c(=O)n3C2)c1	/	/	-1%	/	/	/
c1ccc(-c2noc(-c3ccc4c(c3)OCO4)n2)cc1	-10%	0	?	-6%	?	14µM*
COc1ccc(-c2nc3ccccn3c2Nc2ccccc2C)cc1	-13%	/	/	-14%	/	/
Cc1ccc(C)c(NC(=O)Cc2csc(-c3ccccc3)n2)c1	-6%	-27	?	-16%	-1%	-19%
